# Assay results reported in PubChem BioAssay (NCI).
# About 83,000 compounds went through this panel and 20% of them were active in at least one assay; those are over-represented in the sample as a whole.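 Growth was measured after 48 h exposure to one concentration of compound in 96-well plates. Values under 10 count as active.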 Unmarked numbers belong to inactive results. Calls of active or inactive are those of the source.
# Test system: MDA-MB-468 breast
# Test: NCI-60 one-dose screen, 48 h (100 = growth as untreated, 0 = no growth, -100 = all killed)
# Conditions: 10 µM unless noted
row,Structure (SMILES),growth
1,O=C(Nc1cccc(-n2ccc3c(NC(=O)c4ccccc4)nccc32)c1)Nc1cc(C(F)(F)F)cc(C(F)(F)F)c1,7.42% (active)
2,O=C1C(Cl)=C(NCCCN2CCOCC2)C(=O)c2ccccc21,64.7%
3,COc1ccc(S(=O)(=O)N2CCN(C)CC2)cc1NC(=O)c1[nH]c(C)c2c1CCCCC2=O,39.8%
4,CCCCN(CCCC)CC(CN(CC)CC)OC(=O)Nc1ccccc1 (stereo unspecified),90%
5,O=C(Nc1cccc(-c2nc(-c3ccc(NC(=O)c4cccs4)cc3Cl)no2)c1)Nc1ccc(NC(=O)C2CC2)c(C(F)(F)F)c1,-84.6% (active)
6,CCCCc1nc(Cl)c(C2CC(c3ccc(Cl)cc3)=NN2c2cc(Cl)cc(Cl)c2)[nH]1 (stereo unspecified),88.3%
7,Brc1cccc(/C=N/Nc2nc(N/N=C/c3cccc(Br)c3)nc(N3CCOCC3)n2)c1,1.09% (active)
8,Cc1ccc(/C=C2\CN(Cc3cn(CCNc4ccnc5cc(Cl)ccc45)nn3)C/C(=C\c3ccc(C)cc3)C2=O)cc1,-31.1% (active)
9,O=C(Nc1ccccc1CNc1nc(Nc2ccc(OCCN3CCCC3)cc2)ncc1Cl)NC1CCCCC1,89.4%
10,CCCCC/C=C/C(=O)CCc1ccc(O)c(OC)c1,65.8%
11,COc1cc(-c2nc(SCCC(C)C)nc(N3CCOCC3)c2C#N)cc(OC)c1OC,98.2%
12,COc1ccc(/C(=C/c2cc(OC)c(OC)c(OC)c2)[N+](=O)[O-])cc1,-75.2% (active)
13,CC(C)[C@H]1c2[nH]c3ccccc3c2C[C@H]2C(=O)N(CCCCCCC(=O)NO)CC(=O)N12,64.2%
14,O=C1c2cccc(NCCN=Cc3cc([N+](=O)[O-])ccc3O)c2C(=O)c2c(NCCN=Cc3cc([N+](=O)[O-])ccc3O)cccc21,43.4%
15,C=C1C(=O)O[C@H]2[C@H]1CC/C(COC(=O)c1ccccc1)=C\CC[C@@]1(C)O[C@@H]21,-28.7% (active)
16,O=c1[nH]nc(-c2ccc(Br)cc2)cc1Cc1ccc(O)cc1,107%
17,O=C1/C(=C/c2ccccc2Br)COc2ccc(O)cc21,69.1%
18,COc1cc(C(=O)c2cc(C(C)=O)c3c4ccccc4ccn23)cc(OC)c1OC,42.1%

row,Structure (SMILES),growth
1,c1ccc(-c2nnc(-c3ccccn3)s2)nc1,23.5%
2,COc1ccc(C(=O)c2sc3nc(-c4cccs4)ccc3c2N)cc1OC,8.13% (active)
3,O=c1c2c(=NCCN3CCCC3)cc3c(=O)n(CCCN4CCOCC4)c(=O)c4c(-c5ccc(CN6CCCC6)cc5)cc(c(O)n1CCCN1CCOCC1)c2c4-3,-58.1% (active)
4,COc1cc2c(cc1O)CC[C@@H]1[C@@H]2CC[C@]2(C)[C@@H](OCCN(C)C)CC[C@@H]12,19.3%
5,O=C(CN1C(=O)c2ccccc2S1(=O)=O)Nc1nc(-c2cc3ccccc3oc2=O)cs1,100%
6,CC(C)c1ccc(/C=N/N=C(N)N)cc1,35.3%
7,CCCNC(=O)c1ccc(S(N)(=O)=O)cc1,82.1%
8,C[C@@H]1CC[C@@H]2[C@@H]1[C@H](OC(=O)/C=C/c1ccccc1)[C@]1(c3ccccc3)C[C@@H](NC(=O)CO)[C@@]2(C)O1,98.3%
9,C/C(=N\NC(=O)CSc1nc2ccccc2c(=O)n1CCc1ccc(S(N)(=O)=O)cc1)c1ccccn1,25.3%
10,CC(=O)Nc1ccc(Sc2ccc(NC(C)=O)cc2)cc1,100%
11,O=C1/C(=C\c2ccccc2)CN(C(=O)c2ccccc2)C/C1=C\c1ccccc1,-48.6% (active)
12,CC(C)(C)c1ccc(O)c(Cc2cc(C(C)(C)C)ccc2O)c1,119%
13,CC1(C(=O)O)NC(C(=O)O)Cc2c1[nH]c1ccccc21 (stereo unspecified),113%
14,C#Cc1cc(C(=O)Nc2ccc(CN3CCN(C)CC3)c(C(F)(F)F)c2)ccc1C,66.5%
15,COc1ccccc1N=Nc1c(O)ccc2cc(S(=O)(=O)O)ccc12,111%
16,CCOC(=O)C#Cc1c(C(=O)OCC)nnn1[C@@H]1O[C@H](CO)[C@H]2OC3(CCCCC3)O[C@H]21,-19.7% (active)
17,C[N+](C)(CCCCCC[N+](C)(C)C1c2ccccc2-c2ccccc21)C1c2ccccc2-c2ccccc21,107%
18,Cn1cc(-c2ccc3cc(-c4ccc(CC(=O)Nc5cc(C(C)(C)C)nn5C)cc4)cnc3c2)cn1,-6.24% (active)
